Measured values as given in PubChem BioAssay (NCI).
Compounds without any hit were thinned out: in the full panel of roughly 83,000, 20% have a hit.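 Growth was measured after 48 h exposure to one concentration of compound in 96-well plates. Values under 10 count as active.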 Unmarked numbers belong to inactive results. Active and inactive are the calls of the source.

Key:
Test in all cases: NCI-60 one-dose screen, 48 h (100 = growth as untreated, 0 = no growth, -100 = all killed)
Details in all cases: 10 µM unless noted
DU-145 prostate = test system: DU-145 prostate
K-562 leukemia = test system: K-562 leukemia
MDA-MB-231 breast = test system: MDA-MB-231 breast
RXF 393 renal = test system: RXF 393 renal
SF-268 CNS = test system: SF-268 CNS
SF-295 CNS = test system: SF-295 CNS
SF-539 CNS = test system: SF-539 CNS
UACC-257 melanoma = test system: UACC-257 melanoma
M14 melanoma = test system: M14 melanoma
MALME-3M melanoma = test system: MALME-3M melanoma

Structure (SMILES)	growth (DU-145 prostate)	growth (K-562 leukemia)	growth (MDA-MB-231 breast)	growth (RXF 393 renal)	growth (SF-268 CNS)	growth (SF-295 CNS)	growth (SF-539 CNS)	growth (UACC-257 melanoma)	growth (M14 melanoma)	growth (MALME-3M melanoma) [%]
N=c1c2c(=O)n3c(nc2nc2sc4ccc(Cl)cc4n12)-c1ccccc1Sc1ccccc1-3	38.4%	19.8%	7.92% (active)	38.2%	42.2%	5.48% (active)	27.2%	29.9%	21.6%	–
O=C(/C=C1\C(=O)N(Cc2ccc([N+](=O)[O-])cc2)c2ccccc21)c1ccc(OCCN2CCCCC2)cc1	-35.3% (active)	-35.2% (active)	-60.8% (active)	-90.7% (active)	-35.4% (active)	49.7%	-84.6% (active)	-4.94% (active)	-59.4% (active)	–
CCCC(=O)NNc1[nH]c(-c2cc(OC)c(OC)c(OC)c2)cc1C(=O)OCC	94.5%	37.9%	107%	105%	120%	95.3%	91.6%	106%	–	–
O=C(/C=C1\C(=O)N(Cc2ccccc2)c2ccccc21)c1ccc(OCCN2CCCCC2)cc1	47.5%	2.2% (active)	45.9%	0.729% (active)	73.9%	85.6%	51.9%	76.8%	37.9%	–
O=S(=O)(O)c1ccc2c(c1)Sc1cc(S(=O)(=O)O)ccc1O2	116%	100%	101%	116%	112%	103%	117%	108%	107%	–
O=c1oc2ccc3ccccc3c2cc1-c1ccnc2[nH]c(=S)[nH]c(=O)c12	106%	93.4%	87.4%	118%	98.7%	101%	103%	98.9%	105%	–
COc1ccc2c(c1)/C(=C/c1c(-c3cc(OC)c(OC)c(OC)c3)nc3sccn13)C(=O)N2	88%	87.3%	66.1%	82.4%	107%	93.2%	91.9%	101%	–	–
COc1ccc(C2=NN(C(=O)c3cc(-c4ccc(C)cc4)nc4ccccc34)C(c3cc(-c4ccccc4)nn3-c3ccccc3)C2)cc1 (stereo not given)	91.2%	84.1%	99.1%	95.2%	77.1%	86.7%	105%	96.8%	83.4%	–
COc1ccc(/C=C2\CCCC3=C2N=C2SC=NN2C3c2ccc(OC)c(OC)c2)cc1OC (stereo not given)	24.9%	26.9%	55.2%	50.4%	41.6%	46.1%	37.4%	54.6%	47.5%	–
CC(C)OC(=O)Nn1cnc2ccccc21	103%	96.7%	117%	108%	120%	103%	95.2%	109%	–	–
COc1cc(CNC(=O)CCCC/C=C/C(C)C)ccc1OCc1nnc(Nc2ccccc2F)o1	88.7%	60.4%	63.9%	68.8%	45.5%	48%	48.2%	98.2%	99.7%	–
O=C(N/N=C\c1ccc(-c2ccc(Br)cc2)o1)c1cc2oc(-c3cccc(C(F)(F)F)c3)cc2[nH]1	126%	90.2%	111%	–	87.7%	–	97.9%	-48.2% (active)	117%	97.1
CCCCn1c(Cc2ccc(OC)cc2)nc2cc(OC)c(OC)cc2c1=O	103%	48.6%	73.9%	–	86.1%	–	103%	-56.6% (active)	119%	112
COc1ccc(CN2C(=O)/C(=C\C(=O)c3ccc(OCCN4CCCC4)cc3)c3ccccc32)cc1	71.9%	-25.9% (active)	93%	65.2%	84.3%	93.9%	86.6%	105%	79.6%	–
COc1ccc(/C=C2\SC(=O)N(Cc3cc(=O)oc4ccc(OC)cc34)C2=O)cc1	91.3%	54.2%	83.1%	110%	88.8%	82.7%	89.6%	100%	92.7%	–
